These results are taken from PubChem BioAssay (Tox21).

Each structure is given as a SMILES string. Inconclusive results are not listed. Entries that show only a call come without a potency. Active and inactive are the calls of the source. Calls follow the shape of the full dose curve.

A short description of the assay: qHTS assay to identify small molecule agonists of H2AX - cell viability counter screen (AID 1224847). Also: top concentration of the series differs between compounds; nearly all actives have a fitted effect of over 30% in size. The settings on record: CHO-K1 viability, CellTiter-Glo luminescence, 3 h; series mostly up to 154 µM. The text has this:
National Center for Advancing Translational Sciences [NCATS]
NIH Chemical Genomics Center [NCGC]
U.S. Environmental Protection Agency [EPA]
National Institutes of Environmental Health Sciences [NIEHS]
National Toxicology Program [NTP]
U.S. Food and Drug Administration [FDA]
HTRF phospho-H2AX (Ser139) assay (Cisbio Bioassays, US) enables the quantitative detection of the histone variant H2AX when phosphorylated on serine 139. When double-stranded DNA breaks, either by ionizing radiation or endogenous physiological processes, H2AX becomes phosphorylated at Ser139. This phospho-Ser139 serves as a sensitive biomarker for the detection of such breaks, localizing the site of DNA repair. So, HTRF phospho-H2AX Ser139 is a pertinent assay to study genome stability, the cell cycle, DNA repair, and it serves as a biomarker for cancer, and to understand aging. Wild type CHO-K1 cells were used to identify the inducers of Phospho-H2AX Ser 139 from the Tox21 compound collections. Also cytotoxicity of the Tox21 10K compound library against the CHO-K1 cell line was tested by measuring the cell viability using CellTiter-Glo assay (Promega, Madison, WI).
Tox21 Assay Protocol Summary:
The CHO-K1 cells suspended in culture medium containing 10% FBS were dispensed at 1000 cells/ 3 ul/well in 1536-well white wall/solid bottom plates (Greiner Bio-One North America, NC) using a Multidrop Combi (Thermo Fisher Scientific Inc., Waltham, MA). After the assay plates were incubated at 37C overnight, 23 nl of compounds at 15 concentrations (from 5-48 columns) or positive control (from 1 to 4 columns) were transferred to the assay plates using a Pintool station (Wako, San Diego, CA) into each well resulting in a final DMSO concentration of 0.76%. After 3hr incubation at 37C, 3 uL/well CellTiter-Glo luminescent cell viability reagent (Promega Corporation, Madison, WI) was added using a Flying Reagent Dispenser (FRD) (Aurora Discovery, CA). After incubation at room temperature for 30 min, the luminescence intensity was read using a ViewLux plate reader (PerkinElmer, Waltham, MA).
On to `CC(C)CCCC(C)(C)O`, for which the Potency entry is “inactive”.
As for `C=C1CC/C=C(\C)CC[C@@H]2[C@@H]1CC2(C)C`, the entry is “inactive”; as for `CCCN1C[C@H](CSC)C[C@@H]2c3cccc4[nH]cc(c34)C[C@H]21`, “inactive”.
For `COc1ccc(Br)c(C)c1`, the Potency entry was “inactive”.
On to `CCCCCCCCCCCCCC`, for which the Potency entry was “inactive”.
The result for `CCCC/C=C\CCCCCCCCCC=O` reads “inactive”; that for `CCOC(=O)/C=C/c1ccccc1`, “inactive”; that for `CCCCOCCOC(=O)COc1nc(Cl)c(Cl)cc1Cl`, “inactive”.
As for `N#Cc1ccc(C(=O)O)cc1`, the Potency entry is “inactive”.
On to `C=C(C)C1CCC(C)(O)CC1` (stereo not given), for which the Potency result is “inactive”.
As for `CNS(=O)(=O)CCc1ccc2[nH]cc(C3CCN(C)CC3)c2c1`, the entry is “inactive”; as for `O=C(O)C(=O)Cc1ccccc1`, “inactive”.
`CC/C=C\CC1=C(C)CCC1=O`: the Potency entry is “inactive”.
As for `OCCN(CCO)c1cccc(Cl)c1`, the Potency result is “inactive”.
As for `C=C(C)C(=O)OCCNC(C)(C)C`, the entry is “inactive”.
The result for `CCN1CCc2nc(N)oc2CC1` reads “inactive”; that for `CC(=O)OC(C)OC(=O)C(C)c1ccc(-c2ccccc2)c(F)c1` (stereo not given), “inactive”.
As for `C=Cc1ccccn1`, the entry is “inactive”.
For the compound `O=C1c2ccccc2C(=O)N1CCl`, the Potency entry is “inactive”.
The result for `CCC(CC)CO` reads “inactive”; that for `Nc1ncnc(Nc2ccccc2)n1`, “inactive”; that for `CN(C)CCOCCO`, “inactive”.
The result for `Cc1ccc(C=O)cc1C` reads “inactive”; that for `CCC(C)NC(N)=O` (stereo not given), “inactive”; that for `CC(=O)/C=C/C1C(C)=CCC(C)C1(C)C` (stereo not given), “inactive”.
As for `CCOC(=O)CC(=O)c1ccccc1`, the Potency result is “inactive”.
In the case of `O=C1CCCC(=O)O1`, the Potency result was “inactive”.
Take `O=C(c1ccc(O)cc1)c1ccc(O)c(O)c1O`: the Potency result is “inactive”.
The result for `OCCCCC(O)CO` (stereo not given) reads “inactive”; that for `O=C(O)CCSSCCC(=O)O`, “inactive”.
Regarding `CC(=O)Nc1ccc(S(=O)(=O)Cl)cc1`, the Potency result was “inactive”.
The result for `C[C@@H](O)[C@H]1C(=O)N2C(C(=O)O)=C(SCCN=CN)C[C@H]12` reads “inactive”.
As for `CCN(CC)CC(=O)Nc1c(C)cccc1C`, the entry is “inactive”; as for `O=C(O)c1cc(Br)c(O)c(Br)c1`, “inactive”.
The result for `Cc1cc(Cl)c(C)cc1Cl` reads “inactive”.
For `COc1cc(C(=S)N2CCOCC2)cc(OC)c1OC`, the Potency entry was “inactive”.
Regarding `C[Si](C)(C)C`, the Potency result is “inactive”.
`CC(=O)Nc1cccc(C)c1`: the Potency result is “inactive”.
Take `CCC(C=O)CC`: the Potency result is “inactive”.
On to `Cc1cccc(C)c1OCC(C)N` (stereo not given), for which the Potency result is “inactive”.
